Laboratory results published in PubChem BioAssay (NCATS).
Results filed as inconclusive are left out. Active and inactive are the calls of the source. Unless noted, the call rests on the fitted dose curve; in most records, active means well fitted curve in the direction sought with a large enough effect; inconclusive means small, poorly fitted or top-dose-only effect, or another doubt; inactive means no such curve, though single readings can be large; an effect the other way counts as inactive or inconclusive.

Tests used:
[1] = qHTS to identify inhibitors of the type 1 interferon - major histocompatibility complex class I in skeletal muscle: primary screen against the NCATS Pharmaceutical Collection (AID 1347407);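 further: luminescence of HiBiT knocked into endogenous HLA-B as interferon-induced MHC class I level; on the % scale 0 is the no-effect control and ±100 the full control effect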
Procedure, shortened: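 Immortalized human myoblasts (C25cl48) with HiBiT knocked into endogenous HLA-B*08:01 were stimulated with 4.0 ng/ml IFN-beta and treated with compounds ([…] top 46 uM) for 24 hrs at 37 C. HiBiT lytic luminescence read.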

[2] = target: Protein phosphatase 1D (Homo sapiens) (UniProt O15297); assay: RapidFire Mass Spectrometry qHTS Assay for Modulators of WT P53-Induced Phosphatase 1 (WIP1) (AID 1347424);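 further: amount of dephosphorylated VEPPL-S-QETFS peptide product formed by WIP1; series mostly up to about 63 µM; plate controls were DMSO wells for no effect and GSK830371 inhibitor control at 10 µM for full effect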
Procedure, shortened: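 Mass-spectrometric measurement of dephosphorylated peptide after a 5 min room-temperature reaction of 10 nM WIP1 with 2 uM phosphopeptide, following 1 h compound preincubation in 30 mM MgCl2 buffer.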

[3] = target: Protein phosphatase 1D (Homo sapiens) (UniProt O15297); assay: Rhodamine-PBP qHTS Assay for Modulators of WT P53-Induced Phosphatase 1 (WIP1) (AID 1347425); further: % of control where 0% means no effect
Procedure, shortened: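 Steps: enzyme with Rh-PBP sensor and compounds, room-temperature incubation of 1 hr, baseline read, addition of VEPPL-pS-QETFS (10 uM final), kinetic fluorescence reads at 525/598 nm. Activity equals final minus baseline signal.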

[4] = target: Calcium and integrin-binding protein 1 (Homo sapiens) (UniProt Q99828); assay: Primary qHTS for Identification of Calcium Integrin Binding Protein 1 (CIB1) Competitor (AID 1508620);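 further: GST tagged CIB1 binding a fluorescein labelled alphaIIb integrin peptide tracer; top concentration of the series differs between compounds; on the % scale 0 is the no-effect control and ±100 the full control effect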
Procedure, shortened: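 Fluorescence polarization competition: CIB1-GST (1 uM final) preincubated with compound 15 min at room temperature, then FITC-labeled alphaIIb peptide (100 nM final) added for another 15 min. Polarization read at Ex 480/Em 540.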

[5] = Primary qHTS for small molecule stabilizers of the endoplasmic reticulum resident proteome: Secreted ER Calcium Modulated Protein (SERCaMP) assay (AID 1508630); further: on the % scale 0 is the no-effect control and ±100 the full control effect
Procedure, shortened: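 The SH-SY5Y reporter protocol was run at 3 concentrations up to 38.3 uM (primary) or 11 concentrations (follow-up): 16 h compound, 100 nM thapsigargin for 4 h, then extracellular luciferase luminescence.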

[6] = A High-Content qHTS Against Drug Library for the Identification of Small Molecules that Inhibit DYT1 Early Onset Primary Dystonia-Associated Cell Pathology (AID 1645839; calls by dose curve; further: potency means the concentration at half of the fitted maximal effect; on % pathology change, negative = correction: series mostly up to about 46 µM)
Procedure, shortened: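 Induced EGFP-delE TorsinA cells are imaged after 48 h of compound treatment. Punctate fusion-protein distribution gives the %pathology value, while nuclei counts flag toxicity. Wild-type EGFP-hTOR1A cells define the normal pattern.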

[7] = target: Cytochrome P450 2D6 (Homo sapiens) (UniProt P10635); assay: Cytochrome P450 family 2 subfamily D member 6 (CYP2D6) small molecule antagonists: luciferase biochemical (cell-free) qHTS assay (AID 1645840; active means well fitted curve in the direction sought with a large enough effect in the repeat runs; an effect the other way counts as inactive or inconclusive; further: nearly all actives have a fitted effect of over 55% in size; further: potency means the concentration at half of the fitted maximal effect; on activity change, negative = inhibition: series mostly up to about 57 µM; on the % scale 0 is the no-effect control and ±100 the full control effect)
Procedure, shortened: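 P450-Glo CYP2D6 system: proluciferin substrate converted by enzyme to luciferin, read by luminescence proportional to activity. Enzyme-substrate mix with compound 10 min at room temperature, then NADPH regeneration 1 h before detection reagent.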

[8] = target: Cytochrome P450 2C9 (Homo sapiens) (UniProt P11712); assay: Cytochrome P450 family 2 subfamily C member 9 (CYP2C9) small molecule antagonists: luciferase biochemical (cell-free) qHTS assay (AID 1645842; active means well fitted curve in the direction sought with a large enough effect in the repeat runs; an effect the other way counts as inactive or inconclusive; further: nearly all actives have a fitted effect of over 55% in size; further: potency means the concentration at half of the fitted maximal effect)
Procedure, shortened: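 P450-Glo CYP2C9 system: proluciferin substrate with enzyme in mix containing 0.4% BSA, 10 min at room temperature, then NADPH regeneration solution added and incubated 1 h at 37C. Detection reagent stopped reaction; luminescence read after 20 min as RLU.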

[9] = Primary qHTS for inhibitors of nuclear receptor binding SET domain protein 2 (NSD2) in an isogenic RCH-ACV NSD2 p.E1099K mutant (9B) (AID 1645876); further: nearly all actives have a fitted effect of over 70% in size
[10] = Primary qHTS for inhibitors of La Crosse Virus (LACV) - induced cell death in SH-SY5Y cells (AID 1508616);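 further: top concentration of the series differs between compounds; 0% = infected DMSO wells and 100% = uninfected DMSO wells; higher means more rescue of cells from virus-induced death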
Procedure, shortened: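 Screening measures cell viability in LACV-infected SH-SY5Y cultures. Compound was added before virus (0.01 MOI), and ATP was detected by luminescence 6 days later.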

[11] = Primary qHTS for inhibitors of nuclear receptor binding SET domain protein 2 (NSD2) in an RCH-ACV wild type WT cells (2C) (AID 1645877); further: nearly all actives have a fitted effect of over 70% in size
[12] = target: Cytochrome P450 3A4 (Homo sapiens) (UniProt P08684); assay: Cytochrome P450 family 3 subfamily A member 4 (CYP3A4) small molecule antagonists: luciferase qHTS assay (AID 1645841; active means well fitted curve in the direction sought with a large enough effect in the repeat runs; an effect the other way counts as inactive or inconclusive; further: nearly all actives have a fitted effect of over 45% in size)
Procedure, shortened: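 P450-Glo CYP3A4 enzyme with proluciferin substrate was preincubated with DMSO-dissolved compounds for 10 min at room temperature. NADPH regeneration solution started a 1 h reaction. Detection reagent stopped it, and luminescence was read after 20 min.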

[13] = Counterscreen qHTS for small molecule stabilizers of the endoplasmic reticulum resident proteome: GLuc-NoTag assay (AID 1508627);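 further: series mostly up to about 76 µM; 0% = thapsigargin alone and -100% = DMSO vehicle control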
Procedure, shortened: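 Secreted GLuc lacking the SERCaMP modification is measured in SH-SY5Y cells exposed to compound for 19 h and then to thapsigargin (100 nM, 4 h) to deplete ER calcium; hits retested at 11 concentrations, up to 76.6 uM.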

[14] = Confirmatory qHTS for small molecule stabilizers of the endoplasmic reticulum resident proteome: Secreted ER Calcium Modulated Protein (SERCaMP) assay (AID 1508628); further: series mostly up to about 76 µM; on the % scale 0 is the no-effect control and ±100 the full control effect; nearly all actives have a fitted effect of over 40% in size
Procedure, shortened: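 GLuc-SERCaMP-expressing SH-SY5Y cells, pretreated 16 h with compound, are challenged with thapsigargin to empty ER calcium stores; after 4 h, coelenterazine is added directly to the medium and luminescence is imaged.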

[15] = target: N-terminal Xaa-Pro-Lys N-methyltransferase 1 (Homo sapiens) (UniProt Q9BV86); assay: Confirmatory qHTS for Inhibitors of N-terminal methyltransferase 1 (NTMT1): MTaseGlo Assay (AID 1645874); further: potency means the concentration at half of the fitted maximal effect; nearly all actives have a fitted effect of over 65% in size
Procedure, shortened: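 Room-temperature NTMT1 reaction, 30 min, with 100 uM SAM and 1 uM SPKRIA substrate; enzyme 125 nM. Read-out: MTase-Glo luminescence, normalized to no-enzyme and DMSO controls.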

Sequence of Cytochrome P450 2C9 (Homo sapiens) (P11712 whole entry, looked up): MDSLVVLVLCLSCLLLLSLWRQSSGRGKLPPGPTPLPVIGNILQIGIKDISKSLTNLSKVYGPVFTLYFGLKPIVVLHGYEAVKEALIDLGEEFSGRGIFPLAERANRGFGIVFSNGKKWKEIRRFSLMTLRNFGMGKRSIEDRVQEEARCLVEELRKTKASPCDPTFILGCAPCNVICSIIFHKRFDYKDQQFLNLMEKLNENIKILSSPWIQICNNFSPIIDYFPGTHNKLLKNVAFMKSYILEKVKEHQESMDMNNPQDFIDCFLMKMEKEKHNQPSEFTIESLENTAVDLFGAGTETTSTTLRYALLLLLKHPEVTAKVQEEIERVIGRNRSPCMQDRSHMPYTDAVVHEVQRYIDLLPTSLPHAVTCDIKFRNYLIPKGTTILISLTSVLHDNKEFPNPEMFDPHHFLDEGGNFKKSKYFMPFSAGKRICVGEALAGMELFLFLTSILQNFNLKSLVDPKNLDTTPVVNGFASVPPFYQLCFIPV
Sequence of Protein phosphatase 1D (Homo sapiens) (O15297 whole entry, looked up): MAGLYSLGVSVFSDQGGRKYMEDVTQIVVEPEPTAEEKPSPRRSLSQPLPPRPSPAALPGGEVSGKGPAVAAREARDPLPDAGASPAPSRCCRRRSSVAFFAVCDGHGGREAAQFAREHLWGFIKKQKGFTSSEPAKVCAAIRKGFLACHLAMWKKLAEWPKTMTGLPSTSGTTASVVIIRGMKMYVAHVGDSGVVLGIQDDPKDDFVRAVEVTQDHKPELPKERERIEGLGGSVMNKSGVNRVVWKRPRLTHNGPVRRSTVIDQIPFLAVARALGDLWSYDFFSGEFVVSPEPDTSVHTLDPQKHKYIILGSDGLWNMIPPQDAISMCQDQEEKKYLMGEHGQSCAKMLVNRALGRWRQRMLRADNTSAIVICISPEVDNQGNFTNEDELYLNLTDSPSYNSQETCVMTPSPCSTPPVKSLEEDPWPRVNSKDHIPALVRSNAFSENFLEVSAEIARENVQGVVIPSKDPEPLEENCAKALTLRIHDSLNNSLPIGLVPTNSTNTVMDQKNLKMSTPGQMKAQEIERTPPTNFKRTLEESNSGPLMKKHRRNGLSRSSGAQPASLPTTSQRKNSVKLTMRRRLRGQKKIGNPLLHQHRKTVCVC
Sequence of Calcium and integrin-binding protein 1 (Homo sapiens) (Q99828 whole entry, looked up): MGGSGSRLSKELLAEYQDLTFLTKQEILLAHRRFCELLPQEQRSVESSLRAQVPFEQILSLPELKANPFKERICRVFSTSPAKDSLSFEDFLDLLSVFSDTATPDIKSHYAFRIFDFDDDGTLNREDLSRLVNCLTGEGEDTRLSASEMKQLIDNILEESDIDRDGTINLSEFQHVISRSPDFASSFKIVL
Sequence of Cytochrome P450 2D6 (Homo sapiens) (P10635 whole entry, looked up): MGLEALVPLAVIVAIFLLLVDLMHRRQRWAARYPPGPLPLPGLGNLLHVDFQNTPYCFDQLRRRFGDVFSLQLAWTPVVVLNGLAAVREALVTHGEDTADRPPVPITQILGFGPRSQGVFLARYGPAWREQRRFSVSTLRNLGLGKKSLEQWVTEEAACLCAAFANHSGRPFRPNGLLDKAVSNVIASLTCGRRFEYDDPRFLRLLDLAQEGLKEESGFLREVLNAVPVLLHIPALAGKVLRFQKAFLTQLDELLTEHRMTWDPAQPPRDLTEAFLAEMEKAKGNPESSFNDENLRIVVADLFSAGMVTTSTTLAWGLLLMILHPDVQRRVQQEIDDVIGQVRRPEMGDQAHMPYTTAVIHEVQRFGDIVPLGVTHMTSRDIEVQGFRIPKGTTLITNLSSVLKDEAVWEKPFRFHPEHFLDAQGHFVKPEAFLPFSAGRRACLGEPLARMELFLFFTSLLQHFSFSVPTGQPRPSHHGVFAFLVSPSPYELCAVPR
Sequence of Cytochrome P450 3A4 (Homo sapiens) (P08684 whole entry, looked up): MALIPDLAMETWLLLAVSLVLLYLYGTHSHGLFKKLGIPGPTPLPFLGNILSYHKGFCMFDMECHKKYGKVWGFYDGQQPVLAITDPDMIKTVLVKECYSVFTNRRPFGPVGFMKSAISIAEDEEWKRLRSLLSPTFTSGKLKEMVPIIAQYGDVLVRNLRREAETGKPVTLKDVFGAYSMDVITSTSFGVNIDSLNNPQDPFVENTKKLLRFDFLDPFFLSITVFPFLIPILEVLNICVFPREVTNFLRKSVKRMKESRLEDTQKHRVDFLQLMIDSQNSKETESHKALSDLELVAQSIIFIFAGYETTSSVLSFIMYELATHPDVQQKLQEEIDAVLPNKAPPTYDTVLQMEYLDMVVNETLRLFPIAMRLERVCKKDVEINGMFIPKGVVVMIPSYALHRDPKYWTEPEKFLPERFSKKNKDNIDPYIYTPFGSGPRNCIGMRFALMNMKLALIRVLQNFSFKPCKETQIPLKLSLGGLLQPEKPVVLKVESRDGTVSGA
Sequence of N-terminal Xaa-Pro-Lys N-methyltransferase 1 (Homo sapiens) (Q9BV86 whole entry, looked up): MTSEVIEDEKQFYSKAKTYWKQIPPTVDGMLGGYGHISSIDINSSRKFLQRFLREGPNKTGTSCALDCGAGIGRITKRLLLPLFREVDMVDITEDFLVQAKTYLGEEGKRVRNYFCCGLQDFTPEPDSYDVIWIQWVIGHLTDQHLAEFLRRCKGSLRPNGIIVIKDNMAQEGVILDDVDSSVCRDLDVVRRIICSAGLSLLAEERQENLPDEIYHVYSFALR

COc1ccccc1OC(=O)Oc1ccccc1OC
inactive: outcome [1] | outcome [2] | outcome [3] | outcome [4] | outcome [5] | Potency [6] | Potency [7] | Potency [8] | Potency [9]

C[N+](C)(C)CC[N+]1(C)Cc2c(Cl)c(Cl)c(Cl)c(Cl)c2C1
active: Potency [7] 1.95 µM
inactive: outcome [1] | outcome [2] | outcome [3] | outcome [4] | outcome [5] | Potency [6] | Potency [8] | Potency [9]

Nc1ccncc1N
inactive: outcome [1] | outcome [2] | outcome [3] | outcome [10] | outcome [5] | Potency [6] | Potency [7] | Potency [9] | Potency [11]

O=S1(=O)OC(c2ccc(O)cc2)(c2ccc(O)cc2)c2ccccc21
active: Potency [8] 1.95 µM
inactive: outcome [1] | outcome [2] | outcome [3] | outcome [10] | Potency [6] | Potency [7] | Potency [9]

NC(N)=NCCN1CCCCCCC1
inactive: activity change, negative = inhibition [1] -12.2% [at 0.727 µM] | activity change, negative = inhibition [2] 2.05% [at 0.505 µM] | activity change, negative = inhibition [3] 1.78% [at 0.575 µM] | activity change [10] -10.9% [at 0.0343 µM] | activity change, negative = inhibition [4] -2.06% [at 1.07 µM] | % pathology change, negative = correction [6] -4.73% [at 0.369 µM] | outcome [9] inactive [at 0.588 µM] | activity change, negative = cell killing [11] 1.99% [at 0.588 µM]

Cc1ccccc1N=Nc1ccc(N=Nc2c(O)ccc3ccccc23)c(C)c1
inactive: outcome [1] | outcome [2] | outcome [3] | outcome [10] | outcome [4] | Potency [6] | Potency [8] | Potency [9] | Potency [11]

O=C(c1ccccc1)C(O)c1ccccc1 (centres undefined)
inactive: outcome [1] | outcome [2] | outcome [3] | outcome [10] | outcome [5] | Potency [6] | Potency [7] | Potency [8] | Potency [9] | Potency [11]

NS(=O)(=O)c1ccc(NC(=O)CCC(=O)O)cc1
inactive: outcome [1] | outcome [2] | outcome [3] | outcome [10] | outcome [4] | Potency [6] | Potency [7] | Potency [9] | Potency [11]

COc1ccc(-c2cc(=O)c3c(O)cc(O[C@@H]4O[C@H](CO[C@@H]5O[C@@H](C)[C@H](O)[C@@H](O)[C@H]5O)[C@@H](O)[C@H](O)[C@H]4O)cc3o2)cc1O
inactive: outcome [1] | outcome [2] | outcome [3] | outcome [10] | outcome [5] | Potency [7] | Potency [8] | Potency [9] | Potency [11]

Nc1ccc(S(=O)(=O)c2ccc(N)cc2)cc1
inactive: outcome [1] | outcome [2] | outcome [3] | outcome [10] | Potency [6] | Potency [7] | Potency [8] | Potency [9] | Potency [11]

COC(=O)c1ccc(O)cc1
inactive: outcome [1] | outcome [2] | outcome [3] | outcome [10] | outcome [5] | Potency [6] | Potency [7] | Potency [8] | Potency [9] | Potency [11]

C1CCN2C[C@@H]3C[C@@H](CN4CCCC[C@@H]34)[C@H]2C1
inactive: outcome [1] | outcome [2] | outcome [3] | outcome [10] | outcome [4] | Potency [6] | Potency [9] | Potency [11]

FC(F)(F)C(Cl)Br (centres undefined)
inactive: outcome [1] | outcome [2] | outcome [3] | outcome [4] | outcome [5] | Potency [6] | Potency [7] | Potency [8] | Potency [9]

O=C(O)CCC(=O)O
inactive: outcome [1] | outcome [2] | outcome [3] | outcome [10] | Potency [6] | Potency [7] | Potency [8]

C[C@@H](N)C(=O)O
inactive: outcome [1] | outcome [2] | outcome [3] | outcome [4] | outcome [5] | Potency [6] | Potency [7] | outcome [12] | Potency [8] | Potency [9] | Potency [11]

Cc1ccc2c(c1)c1c3n2CCNC3CCC1 (centres undefined)
inactive: outcome [1] | outcome [2] | outcome [3] | outcome [4] | outcome [13] | Potency [14] | outcome [5] | Potency [9]

CC(C)NC[C@@H](O)COc1ccc(CC(N)=O)cc1
inactive: outcome [1] | outcome [2] | outcome [3] | outcome [10] | outcome [4] | Potency [6] | Potency [9]

COc1ccc(O)cc1
inactive: outcome [1] | outcome [2] | outcome [3] | outcome [10] | outcome [4] | Potency [7]

CC[N+](CC)(CC(=O)Nc1c(C)cccc1C)Cc1ccccc1
inactive: outcome [1] | outcome [2] | outcome [3] | outcome [4] | outcome [5] | Potency [6] | Potency [7] | Potency [8] | Potency [9] | Potency [11]

Cc1c(C(=O)NCCO)[n+](=O)c2ccccc2n1[O-]
inactive: outcome [1] | outcome [2] | outcome [3] | outcome [4] | outcome [5] | Potency [6] | Potency [7] | outcome [12] | Potency [8] | Potency [9] | Potency [11]

CC(C)c1cc2c(cc1S(=O)(=O)O)[C@@]1(C)CCC[C@@](C)(C(=O)O)[C@@H]1CC2
inactive: outcome [1] | outcome [2] | outcome [3] | outcome [4] | Potency [6] | Potency [7] | Potency [8] | Potency [9] | Potency [11]

O=C(O)CCCCC1CCSS1 (centres undefined)
inactive: outcome [1] | outcome [2] | outcome [3] | Potency [6] | Potency [7] | Potency [8] | Potency [9] | Potency [11]

CCCCCCCCCCCCCCCCC(C(=O)O)C(O)(CC(=O)O)C(=O)O (centres undefined)
active: Potency [6] 7.94 µM | Potency [15] 17 µM
inactive: outcome [1] | outcome [3] | outcome [10] | outcome [4] | outcome [5] | Potency [8]

COc1ccccc1Oc1c(NS(=O)(=O)c2ccc(C(C)(C)C)cc2)nc(-c2ncccn2)nc1OCCO
inactive: outcome [1] | outcome [2] | outcome [3] | outcome [4] | outcome [5] | Potency [7]

O=C(O)c1ccccc1OP(=O)(O)O
inactive: outcome [1] | outcome [2] | outcome [10] | outcome [4] | Potency [6] | Potency [7] | Potency [8] | Potency [9]

CCCCOC(=O)c1ccc(N)cc1
inactive: outcome [2] | outcome [3] | outcome [4] | Potency [11]
